Data from PubChem BioAssay.
Values joined by “and” are separate entries in the source; they are usually repeats but may differ in a detail not shown here. Identical values can stand only once. A structure can be active in one record and inactive in another. Active and inactive are the calls of the source.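 How the source made its calls, unless noted: active means inhibition at or above 50% relative to wild type and mutant plate controls; inactive means inhibition below 50%.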

Key:
[1] = inhibitors of TNFa-induced NFkB p65 translocation, primary screen, imaging, HUVEC, MLSMR starter and 10KST1 sets (AID 438;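 active means inhibition above 20% together with a positive visual image hit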;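 further: compound added about 3h40 before a 20 min TNFalpha stimulation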;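 on inhibition: signal is the nuclear over cytoplasmic p65 intensity ratio per well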); settings: HUVEC TNFa-induced p65 nuclear translocation; cell count: measured here: nuclei count (cytotoxicity indicator), at 2.08 µM; inhibition: at 2 µM, stronger effect = higher value, 0% TNFa-plus-vehicle, 100% no-TNFa wells
[2] = inhibitors of mutant huntingtin aggregation, primary screen, imaging, exon1htt(103Q)mCFP cells, high-content imaging (AID 483;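 active means visual image review flags a hit and inhibition of aggregation exceeds 20%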;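 further: compound exposure lasted 3 days before fixation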;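 on nuclei count: percent of the per-plate median nuclei count of sample wells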); settings: exon1htt(103Q)mCFP cell line, aggregate imaging, at 2 µM; inhibition of aggregation: stronger effect = higher value; nuclei count: measured here: cell count, toxicity
[3] = inhibitors of E-selectin induction by TNFa, primary screen, imaging, HUVEC, immunofluorescence, MLSMR starter and 10KST1 sets (AID 487;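 active means visually confirmed hit in the image check and inhibition above 20%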;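 on inhibition: signal is fraction of cell area covered by stained E-selectin grains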;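 on nuclei count: 100% = median nuclei count of all wells on the same plate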); settings: HUVEC TNFalpha-induced E-selectin immunofluorescence imaging, at 2 µM; inhibition: stronger effect = higher value; nuclei count: measured here: cell number, toxicity
[4] = DUSP6 inhibitors restoring Erk phosphorylation by chemical complementation, primary imaging in DUSP6-transfected HeLa (AID 609;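 active means compounds giving at least 50% inhibition in the cell-based MKP-3 phosphatase rescue imaging test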;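 on inhibition: phospho-Erk level distribution per well compared with pooled transfected vehicle control wells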); settings: HeLa MKP-3 transfected, phospho-Erk imaging KS statistic, at 10 µM, cells stimulated with TPA for 15 min
[5] = biological target: Dual specificity protein phosphatase 6 (Homo sapiens) (UniProt Q16828); assay: as above; settings: HeLa MKP-3 transfected, phospho-Erk imaging KS statistic; at 10 µM; stronger effect = higher value; cells stimulated with TPA for 15 min
Sequence of Dual specificity protein phosphatase 6 (Homo sapiens) (Q16828 whole entry, looked up): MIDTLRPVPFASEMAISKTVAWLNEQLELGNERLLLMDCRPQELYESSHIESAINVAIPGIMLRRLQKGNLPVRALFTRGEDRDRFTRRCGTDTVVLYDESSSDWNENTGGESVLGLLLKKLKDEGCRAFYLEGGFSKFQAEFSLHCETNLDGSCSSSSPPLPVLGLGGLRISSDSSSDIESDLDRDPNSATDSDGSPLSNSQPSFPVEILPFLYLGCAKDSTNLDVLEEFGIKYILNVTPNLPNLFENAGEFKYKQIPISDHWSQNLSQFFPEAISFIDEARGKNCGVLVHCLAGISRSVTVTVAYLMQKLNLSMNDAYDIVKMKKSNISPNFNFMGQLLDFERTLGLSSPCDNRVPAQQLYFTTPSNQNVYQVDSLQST

[6] = biological target: Voltage-gated potassium channel subunit beta-2 (Rattus norvegicus) (UniProt P62483); assay: KvBeta enzyme negative modulators, primary screen, biochemical, NADPH fluorescence (AID 622;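 active means fluorescence slope higher than the sample average by over 3 SD, cut at about -0.22 in these data, passing the limit was not always enough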;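 further: slope of raw intensity against log time taken from 70 to 1610 s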); settings: recombinant KvBeta, 4-cyanobenzaldehyde reduction, at 10 µM, stronger effect = higher value
Sequence of Voltage-gated potassium channel subunit beta-2 (Rattus norvegicus) (P62483 whole entry, looked up): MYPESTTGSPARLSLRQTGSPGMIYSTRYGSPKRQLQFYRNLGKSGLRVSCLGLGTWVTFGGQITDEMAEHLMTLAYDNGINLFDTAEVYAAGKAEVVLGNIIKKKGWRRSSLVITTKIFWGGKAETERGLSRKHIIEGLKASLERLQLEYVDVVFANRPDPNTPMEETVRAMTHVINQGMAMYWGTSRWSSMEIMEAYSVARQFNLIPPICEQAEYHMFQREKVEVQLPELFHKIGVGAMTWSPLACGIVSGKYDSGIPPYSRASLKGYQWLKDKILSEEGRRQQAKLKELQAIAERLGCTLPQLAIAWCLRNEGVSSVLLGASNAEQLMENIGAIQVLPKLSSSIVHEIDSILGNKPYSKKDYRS

[7] = biological target: Voltage-gated potassium channel subunit beta-2 (Rattus norvegicus) (UniProt P62483); assay: KvBeta positive modulators, primary screen, biochemical, NADPH fluorescence (AID 623;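 active means NADPH fluorescence slope more negative than the mean of all samples by about 3 SD, 99.7% confidence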;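 further: fluorescence intensity change per second fitted from 20 to 320 s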); settings: Recombinant KvBeta, NADPH fluorescence decrease slope, 10 min; at 10 µM; stronger effect = lower value
[8] = biological target: Alpha-2C adrenergic receptor (Homo sapiens) (UniProt P18825); assay: modulators of alpha2C/GIRK thallium flux, primary screen, cell-based, HEK293 alpha2C/GIRK1/2 (AID 624;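 active means fluorescence slope after compound addition differing from the mean of all screened samples at 99.7% confidence, in either direction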;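 further: slope of fluorescence ratio to pre-addition baseline per second over 15 to 24 s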); settings: thallium flux BTC fluorescence, at 10 µM, actives lie on both sides
Sequence of Alpha-2C adrenergic receptor (Homo sapiens) (P18825 whole entry, looked up): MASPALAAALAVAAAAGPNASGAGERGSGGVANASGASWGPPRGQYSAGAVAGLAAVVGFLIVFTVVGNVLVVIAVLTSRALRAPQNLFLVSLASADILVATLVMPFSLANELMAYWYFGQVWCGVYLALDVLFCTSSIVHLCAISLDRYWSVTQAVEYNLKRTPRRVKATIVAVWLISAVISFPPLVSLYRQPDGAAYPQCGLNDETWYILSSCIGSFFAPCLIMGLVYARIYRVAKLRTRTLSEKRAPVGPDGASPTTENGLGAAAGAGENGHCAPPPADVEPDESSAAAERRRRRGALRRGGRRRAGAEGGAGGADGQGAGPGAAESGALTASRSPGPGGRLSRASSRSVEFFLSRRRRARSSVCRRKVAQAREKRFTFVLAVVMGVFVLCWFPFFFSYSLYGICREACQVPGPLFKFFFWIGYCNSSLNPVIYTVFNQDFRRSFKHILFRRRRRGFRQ

[9] = inhibitors of larval lipid processing in zebrafish, primary screen, whole organism, PED6 fluorescence, gall bladder and intestine (AID 686;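 active means a full or partial loss of lipid-probe fluorescence in the fish gall bladder, intestine or both, judged by eye; inactive means no fluorescence loss, or compound toxic to the fish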;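 further: larvae 5 to 7 days old with five fish per well; signal comes from phospholipase A2 cleavage of quenched PED6 carried via bile; overnight exposure to compound and PED6 before scoring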); settings: Zebrafish larvae PED6 lipid processing, fluorescence scoring; screened at 20 µM (by protocol)
[10] = inhibitors of Chlamydomonas gravitaxis, primary screen, whole organism, Chlamydomonas reinhardtii, WT vs cilia-less mutant, absorbance, 96-well (AID 463189); settings: OD600 absorbance, 2 days, at 10 µM, stronger effect = higher value;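 further: 0% = wild type cc124 cells in DMSO and 100% = ciliumless bld1 mutant cells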
[11] = inhibitors of Sendai virus-induced IRF3 signaling, primary screen, TLR/RLR signaling modifier project, cell-based, Sendai virus stimulus, luciferase, 10K MLSCN set (AID 602276;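 active means inhibition at or above 50% at 10 µM; inactive means inhibition below 50%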;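 further: firefly luciferase from ISG56 promoter only with Renilla not read in this screen; 0% = Sendai virus plus DMSO and 100% = medium plus DMSO without virus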); settings: HEK293 RL24 IRF3 luciferase reporter, at 10 µM, stronger effect = higher value
[12] = inhibitors of poly I:C-induced TLR3 signaling, primary screen, cell-based, poly I:C stimulus, luciferase, 10K MLSCN set (AID 602277;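 active means inhibition of the reporter signal at or above 50%; inactive means inhibition below 50%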); settings: HEK293-TLR3 RL24 IRF3 luciferase reporter, at 10 µM, stronger effect = higher value
[13] = measured here: cell density z-score
[14] = measured here: nuclear c-Myc green intensity z-score
[15] = measured here: nuclear pErk red intensity z-score, stronger effect = higher value

Row | Compound | cell count [1] | inhibition [1] | inhibition of aggregation [2] | nuclei count [2] [%] | inhibition [3] | nuclei count [3] [%] | z-score [4, 13] | z-score [4, 14] | z-score [4, 15] | inhibition [5] | fluorescence slope [6] | NADPH fluorescence slope [7] | slope [8] | outcome [9] | inhibition [10] | inhibition [11] | inhibition [12]
1 | Cc1cc(-c2ccccc2)nnc1NCCN1CCOCC1 | 674 | 5.8% (inactive) | -29.4% (inactive) | 99.9 | -64.4% (inactive) | 119 | 0.561 | 0.88 | 0.22 | 25.7% (inactive) | -0.472 (inactive) | -2e-05 (inactive) | 0.00515 (inactive) | inactive | 15.7% (inactive) | 13.3% (inactive) | 33.7% (inactive)
2 | O=C(O)Cc1cc(I)c(Oc2ccc(O)c(I)c2)c(I)c1 | 625 | 3.9% (inactive) | 12.4% (inactive) | 103 | -92% (inactive) | 123 | 0.485 | -0.133 | 0.686 | 8% (inactive) | -0.541 (inactive) | -4.1e-05 (inactive) | 0.00612 (inactive) | inactive | 22% (inactive) | -15.1% (inactive) | -273% (inactive)
3 | Cc1c(Cl)cccc1Nc1ccccc1C(=O)O | 612 | -8.8% (inactive) | 17.9% (inactive) | 108 | -156% (inactive) | 129 | -0.93 | -0.312 | 1.31 | 5.42% (inactive) | -0.466 (inactive) | -4.7e-06 (inactive) | 0.00655 (inactive) | inactive | -6.31% (inactive) | 4.32% (inactive) | 19.5% (inactive)
4 | COc1ccc(C2/C(=C(/O)c3ccccc3)C(=O)C(=O)N2c2ncccn2)cc1OC (stereo not drawn) | 460 | -0.7% (inactive) | 2.3% (inactive) | 108 | -7.4% (inactive) | 151 | -0.394 | 1.14 | -0.858 | 11.4% (inactive) | -0.338 (inactive) | -3.2e-05 (inactive) | 0.00532 (inactive) | inactive | -1.92% (inactive) | 7.62% (inactive) | 3.83% (inactive)
5 | O=C(c1cccc2ccccc12)N1CCC(N2CCN(c3ccccc3)CC2)CC1 | 373 | -1.4% (inactive) | 12.1% (inactive) | 95.9 | -64.1% (inactive) | 81.4 | 0.565 | 1.38 | -0.642 | 13.2% (inactive) | -0.528 (inactive) | -1.2e-05 (inactive) | 0.00499 (inactive) | inactive | 29.4% (inactive) | 4.24% (inactive) | 21.4% (inactive)
6 | CCCCC1C(=O)N(c2ccccc2)N(c2ccccc2)C1=O | 638 | 4.6% (inactive) | -5.9% (inactive) | 96.9 | -26.6% (inactive) | 109 | 1.68 | -0.325 | -0.291 | 8% (inactive) | -0.483 (inactive) | -4.2e-05 (inactive) | 0.00446 (inactive) | inactive | 5.13% (inactive) and -8.61% (inactive) | 19.9% (inactive) | 41.2% (inactive)
7 | COc1ccc(/C=C(/C#N)c2cccnc2)cc1OC | 515 | 4.6% (inactive) | 17.7% (inactive) | 82.3 | -17.2% (inactive) | 112 | 0.571 | -1.05 | -1.32 | 1.48% (inactive) | -0.499 (inactive) | -4.4e-05 (inactive) | 0.00455 (inactive) | inactive | -22% (inactive) | 6.71% (inactive) | -45.5% (inactive)
8 | COc1ccccc1-n1c(=O)c2c3c(sc2n2c(SC(C)C)nnc12)CCC3 | 643 | -11.3% (inactive) | 31.3% (active) | 93.7 | -68% (inactive) | 145 | 1.45 | -1.07 | 1.13 | -11% (inactive) | -0.248 (inactive) | 1.3e-05 (inactive) | 0.005 (inactive) | inactive | 34.4% (inactive) | 0.779% (inactive) | 20.4% (inactive)
9 | CN1CCc2c(sc3c2c(=O)n(-c2ccccc2)c2nnc(SCc4ccccc4)n32)C1 | 562 | -16.1% (inactive) | 8.3% (inactive) | 116 | -95.1% (inactive) | 142 | 0.865 | -2.08 | -0.239 | 3.66% (inactive) | -0.563 (inactive) | -1.4e-05 (inactive) | 0.00449 (inactive) | inactive | 5.3% (inactive) | -12.4% (inactive) | 98.5% (active)
10 | O=[N+]([O-])c1cccc2cn[nH]c12 | 615 | 1.2% (inactive) | 15.8% (inactive) | 81.4 | -87% (inactive) | 116 | 2.27 | -1.27 | -1.46 | 3.45% (inactive) | -0.448 (inactive) | -7.3e-05 (inactive) | 0.00537 (inactive) | inactive | 4.7% (inactive) and 1.19% (inactive) | 15.9% (inactive) | 50.4% (active)
11 | COc1ccc2nc(S(=O)Cc3ncc(C)c(OC)c3C)[nH]c2c1 (stereo not drawn) | 542 | 1.6% (inactive) | 2.2% (inactive) | 97.5 | -24.2% (inactive) | 108 | 0.164 | 1.22 | -0.909 | 25.7% (inactive) | -0.449 (inactive) | -7.2e-06 (inactive) | 0.00367 (inactive) | inactive | 27% (inactive) | -9.53% (inactive) | -10.5% (inactive)
12 | CC1CCc2cc(F)cc3c(O)c(C(=O)Nc4cnccn4)c(=O)n1c23 (stereo not drawn) | 457 | -7.7% (inactive) | 3.8% (inactive) | 99.3 | -40.6% (inactive) | 99.4 | 0.762 | 0.74 | 0.103 | 17.5% (inactive) | -0.351 (inactive) | 2e-05 (inactive) | 0.0057 (inactive) | inactive | -9.12% (inactive) | 13.2% (inactive) | 21.7% (inactive)
13 | OCC(O)CN1CCN(c2ccccc2)CC1 (stereo not drawn) | 605 | -6.5% (inactive) | -0.5% (inactive) | 108 | -69.1% (inactive) | 122 | 0.00928 | 0.0558 | -0.225 | 25.1% (inactive) | -0.455 (inactive) | -1.7e-06 (inactive) | 0.00502 (inactive) | inactive | 19.7% (inactive) | 17.9% (inactive) | 40.8% (inactive)
14 | OC(CCN1CCCC1)(c1ccccc1)C1CCCCC1 (stereo not drawn) | 573 | 6.7% (inactive) | -8.9% (inactive) | 114 | -40.8% (inactive) | 106 | 1.31 | -0.388 | -1.18 | 19.2% (inactive) | -0.528 (inactive) | -6.1e-05 (inactive) | 0.00512 (inactive) | inactive | 37.7% (inactive) | 0.492% (inactive) | -2.26% (inactive)
15 | COC(=O)C1=C(N)Oc2cc(C)[nH]c(=O)c2C1c1ccncc1 (stereo not drawn) | 415 | -3.5% (inactive) | 5.1% (inactive) | 99.8 | -70.4% (inactive) | 132 | 1.07 | -0.647 | -1.1 | 11.4% (inactive) | -0.45 (inactive) | -0.000119 (inactive) | 0.00625 (inactive) | inactive | 35.9% (inactive) | 22.8% (inactive) | 38.8% (inactive)
16 | CCCN(CCC)S(=O)(=O)c1ccc(C(=O)O)cc1 | 623 | -9.8% (inactive) | 6.1% (inactive) | 108 | -101% (inactive) | 118 | 0.315 | 0.261 | 0.309 | -2.46% (inactive) | -0.448 (inactive) | 3.2e-06 (inactive) | 0.00488 (inactive) | inactive | -3.99% (inactive) | 0.7% (inactive) | 13.7% (inactive)
17 | CN1CCN(CCCN2c3ccccc3Sc3ccc(C(F)(F)F)cc32)CC1 | 613 | 4.1% (inactive) | -9.7% (inactive) | 101 | -23.1% (inactive) | 121 | 0.592 | 0.844 | 1.24 | -5.24% (inactive) | -0.437 (inactive) | -1.6e-05 (inactive) | 0.00437 (inactive) | inactive | 35.7% (inactive) and 164% (active) | 18.2% (inactive) | 40.2% (inactive)
18 | COc1ccc(Nc2nc(Nc3ccc(OC)cc3)nc(-n3[nH]c(=O)c(C)c3C)n2)cc1 | 656 | -10.8% (inactive) | 0.5% (inactive) | 124 | -17.7% (inactive) | 122 | -0.0693 | 1.31 | 0.0692 | 13.9% (inactive) | -0.474 (inactive) | -5.6e-05 (inactive) | 0.00543 (inactive) | inactive | 2.29% (inactive) | 22.1% (inactive) | 8.22% (inactive)
19 | C#CCN(C)Cc1ccccc1 | 613 | -8.1% (inactive) | 11.2% (inactive) | 96.3 | -105% (inactive) | 135 | 1.46 | -0.921 | -1.15 | 13.3% (inactive) | -0.461 (inactive) | -3.5e-05 (inactive) | 0.00478 (inactive) | inactive | -8.12% (inactive) and 10.4% (inactive) | 18.7% (inactive) | 42.3% (inactive)
